NFkB transloc inh = inhibitors of IL-1B driven NFkB p65 nuclear import, primary screen, imaging, HUVEC, IL-1B stimulus, high-content imaging; HUVEC IL-1B NFkB p65 nuclear translocation imaging; inhibition, % at 2 µM; 0.43% of 94,000 active; AID 796, 2007;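 active = inhibition above about 30% together with a positive call from visual inspection of the well image, limit read from the data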;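 also: nuclear over cytoplasmic p65 intensity ratio measured by imaging; 0% = IL-1B stimulated DMSO wells and 100% = unstimulated DMSO wells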
Cav32 inh = Cav3.2 calcium influx blockers – cell-based, Fluo-4 calcium fluorescence, FDSS, MLSMR library, primary screen. Voltage-dependent T-type calcium channel subunit alpha-1H (Homo sapiens), O95180. Cav3.2-expressing cells; active compounds read low. B-score at 10 µM. 4% of 100,000 active. AID 449739, 2010;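 active = single-dose well whose peak fluorescence ratio is a statistical outlier from its plate by either plate-standardised score or position-corrected B-score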
Target sequence (O95180 whole entry, looked up): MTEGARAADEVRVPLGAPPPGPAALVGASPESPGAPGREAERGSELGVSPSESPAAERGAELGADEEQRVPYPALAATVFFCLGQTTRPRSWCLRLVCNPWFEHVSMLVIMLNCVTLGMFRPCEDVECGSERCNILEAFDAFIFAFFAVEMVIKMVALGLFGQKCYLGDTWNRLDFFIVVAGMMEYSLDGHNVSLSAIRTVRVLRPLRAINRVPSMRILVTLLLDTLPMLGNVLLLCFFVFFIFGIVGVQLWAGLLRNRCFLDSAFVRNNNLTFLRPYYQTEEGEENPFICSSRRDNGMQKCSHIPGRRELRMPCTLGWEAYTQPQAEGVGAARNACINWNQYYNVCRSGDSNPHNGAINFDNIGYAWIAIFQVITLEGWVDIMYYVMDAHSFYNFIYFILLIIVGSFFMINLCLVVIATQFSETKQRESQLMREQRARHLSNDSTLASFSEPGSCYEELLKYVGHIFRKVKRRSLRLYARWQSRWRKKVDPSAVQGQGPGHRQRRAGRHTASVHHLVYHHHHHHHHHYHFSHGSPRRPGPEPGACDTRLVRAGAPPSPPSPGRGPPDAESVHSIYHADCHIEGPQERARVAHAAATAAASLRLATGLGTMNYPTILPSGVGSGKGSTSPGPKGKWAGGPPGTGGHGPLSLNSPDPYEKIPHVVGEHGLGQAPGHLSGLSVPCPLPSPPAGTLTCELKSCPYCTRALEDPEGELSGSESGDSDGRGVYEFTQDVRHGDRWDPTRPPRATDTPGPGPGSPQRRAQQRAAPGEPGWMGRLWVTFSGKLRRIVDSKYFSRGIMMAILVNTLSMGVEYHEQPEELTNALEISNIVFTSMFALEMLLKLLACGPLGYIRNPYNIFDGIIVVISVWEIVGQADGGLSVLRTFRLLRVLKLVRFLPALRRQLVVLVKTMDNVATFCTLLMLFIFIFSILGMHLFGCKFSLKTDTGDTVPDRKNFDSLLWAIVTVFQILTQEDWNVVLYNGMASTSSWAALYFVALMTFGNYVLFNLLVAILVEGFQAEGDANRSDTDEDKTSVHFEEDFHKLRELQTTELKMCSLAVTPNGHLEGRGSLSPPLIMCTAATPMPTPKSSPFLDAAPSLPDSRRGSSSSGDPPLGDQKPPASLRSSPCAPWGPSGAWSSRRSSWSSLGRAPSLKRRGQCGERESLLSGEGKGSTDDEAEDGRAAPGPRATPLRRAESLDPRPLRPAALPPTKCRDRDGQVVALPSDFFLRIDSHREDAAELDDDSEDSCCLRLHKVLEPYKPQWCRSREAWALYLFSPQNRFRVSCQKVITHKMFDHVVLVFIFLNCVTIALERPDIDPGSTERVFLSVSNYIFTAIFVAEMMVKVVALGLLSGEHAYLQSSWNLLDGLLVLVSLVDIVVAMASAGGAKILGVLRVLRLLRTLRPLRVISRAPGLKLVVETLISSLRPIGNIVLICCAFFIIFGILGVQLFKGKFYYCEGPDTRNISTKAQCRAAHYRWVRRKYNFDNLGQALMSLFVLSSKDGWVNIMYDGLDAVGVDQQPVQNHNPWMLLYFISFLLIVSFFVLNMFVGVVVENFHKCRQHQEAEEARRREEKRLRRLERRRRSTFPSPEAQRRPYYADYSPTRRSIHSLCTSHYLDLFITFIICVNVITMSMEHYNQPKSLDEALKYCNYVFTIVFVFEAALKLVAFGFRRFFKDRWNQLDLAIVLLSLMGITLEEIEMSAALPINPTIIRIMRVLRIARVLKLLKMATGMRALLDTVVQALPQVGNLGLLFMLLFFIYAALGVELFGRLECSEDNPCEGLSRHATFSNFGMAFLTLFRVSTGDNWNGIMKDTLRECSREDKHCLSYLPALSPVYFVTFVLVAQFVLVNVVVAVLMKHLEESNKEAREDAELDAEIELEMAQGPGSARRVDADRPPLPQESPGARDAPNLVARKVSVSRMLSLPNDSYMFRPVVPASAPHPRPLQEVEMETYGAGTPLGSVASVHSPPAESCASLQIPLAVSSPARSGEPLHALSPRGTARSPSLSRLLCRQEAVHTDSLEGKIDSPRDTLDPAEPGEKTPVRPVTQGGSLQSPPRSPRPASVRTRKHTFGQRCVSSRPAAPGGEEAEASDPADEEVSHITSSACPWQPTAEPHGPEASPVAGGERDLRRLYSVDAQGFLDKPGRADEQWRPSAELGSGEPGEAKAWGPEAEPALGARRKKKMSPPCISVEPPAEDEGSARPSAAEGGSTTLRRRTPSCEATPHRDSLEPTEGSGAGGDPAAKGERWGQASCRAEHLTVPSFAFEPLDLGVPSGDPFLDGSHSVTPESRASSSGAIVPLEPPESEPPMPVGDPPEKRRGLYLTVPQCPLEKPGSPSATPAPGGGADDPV
HUVEC tox IL1B = cytotoxicity in IL-1B stimulated HUVEC, primary screen, cytotoxicity control for IL-1B NFkB translocation project, imaging, Hoechst nuclear count, IL-1B stimulus. HUVEC cell count loss. cell count reduction, % at 2 µM. 0.41% of 94,000 active. AID 845, 2007;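 active = cell count reduction more than 3 SD above the screen-wide mean, cut at about 70% in these data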;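 also: normalized per plate to untreated control cells as the no-loss baseline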
IL1B NFkB pot = enhancers of NFkB p65 translocation in HUVEC – imaging, IL-1B stimulus, high-content imaging, primary screen. 0.3% of 94,000 active. activation, % at 2 µM. HUVEC IL-1B NFkB p65 nuclear translocation imaging;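 active = activation above 40%, about the mean plus 3 SD, also judged a hit on visual image review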;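 also: percent activation is computed from the nuclear over cytoplasmic p65 intensity ratio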
* hit, by the source's call. Most compounds without a hit are left out; they make up all but 4.4% or so of the library.

Results for O=C(C1CCN(S(=O)(=O)N2CCOCC2)CC1)N1CCN(c2ccccc2)CC1 ?
NFkB transloc inh: 0; Cav32 inh: 0.99; HUVEC tox IL1B: 33; IL1B NFkB pot: 0

Results for CC(C)NC(=O)c1noc2cc([N+](=O)[O-])ccc12 ?
NFkB transloc inh: 7; Cav32 inh: 0.92; HUVEC tox IL1B: -23; IL1B NFkB pot: -7

Results for C[C@@H]1C=C(C(=O)NCc2ccccc2)O[C@H](OCc2ccc(CO)cc2)C1 ?
Cav32 inh: 0.47

Results for Cc1cc(=O)[nH]c(SCC(=O)Nc2ccccc2C#N)c1C#N ?
NFkB transloc inh: -8; Cav32 inh: -0.18; HUVEC tox IL1B: -10; IL1B NFkB pot: 8

Results for C=CCOC(=O)C1=C(C)OC(N)=C(C#N)C1c1c(C)nn(-c2ccccc2)c1Cl (stereo not drawn) ?
NFkB transloc inh: -13; Cav32 inh: -9.2*; HUVEC tox IL1B: -26; IL1B NFkB pot: 13

Results for Cn1c(SCc2ccc(Cl)cc2Cl)nc(C(F)(F)F)cc1=O ?
NFkB transloc inh: -44; HUVEC tox IL1B: -91; IL1B NFkB pot: 44*

What do the screens show for `COc1ccc(C(C)n2c(C)c3c(C)nnc(C)c3c2C)cc1` (stereo not drawn)?
NFkB transloc inh: 41*; Cav32 inh: -2.8; HUVEC tox IL1B: -20; IL1B NFkB pot: -41

Results for Cc1cc(NC(=O)CSc2nnc(-c3ccc(Br)o3)n2Cc2ccccc2)no1 ?
NFkB transloc inh: 10; Cav32 inh: -5*; HUVEC tox IL1B: -23; IL1B NFkB pot: -10

How did Cn1c(CNc2nc(-c3ccccc3)cs2)nnc1SCC(=O)OC1CCCCC1 do in these assays?
Cav32 inh: -6.1*

Results for O=C(O)C(=O)Cc1c[nH]c2ccccc12 ?
Cav32 inh: 0.66

What do the screens show for `COC(=O)C(NC(=O)c1ccccc1)(Nc1cc(C)cc(C)n1)C(F)(F)F` (stereo not drawn)?
NFkB transloc inh: -7; Cav32 inh: -4.2*; HUVEC tox IL1B: -30; IL1B NFkB pot: 7

How did O=C(Nc1nc2c(s1)CCCC2)C1COc2ccccc2O1 (stereo not drawn) do in these assays?
NFkB transloc inh: 2; Cav32 inh: -4.9*; HUVEC tox IL1B: 14; IL1B NFkB pot: -2

What do the screens show for `N#Cc1c(Cl)c(Cl)c2nnc(-c3ccc(Br)cc3)n2c1Cl`?
NFkB transloc inh: -1; Cav32 inh: 1.5; HUVEC tox IL1B: -40; IL1B NFkB pot: 1

How did O=C1CCC(=O)N(O)CCCCCNC(=O)CCC(=O)N(O)CCCCNC(=O)CCC(=O)N(O)CCCCCN1 do in these assays?
Cav32 inh: -0.17

Results for CCOc1ccc(OC(=O)NC(c2ccccc2)C(Cl)(Cl)Cl)cc1 (stereo not drawn) ?
NFkB transloc inh: -8; Cav32 inh: -3.5*; HUVEC tox IL1B: 9; IL1B NFkB pot: 8

How did Cc1cccc(-n2nnc(C(=O)NC3CCCc4ccccc43)c2N)c1 (stereo not drawn) do in these assays?
NFkB transloc inh: -20; Cav32 inh: -6.6*; HUVEC tox IL1B: -4; IL1B NFkB pot: 20

What do the screens show for `CC(C)CCC1CC(CSC(=N)N)OC1=O` (stereo not drawn)?
NFkB transloc inh: -9; Cav32 inh: 0.19; HUVEC tox IL1B: -43; IL1B NFkB pot: 9

What do the screens show for `O=C(CN1C(=O)C2(OCCO2)c2ccccc21)c1ccc(Br)cc1`?
NFkB transloc inh: 2; Cav32 inh: -5.5*; HUVEC tox IL1B: -11; IL1B NFkB pot: -2

What do the screens show for `O/N=C1\CCc2cc(Cl)ccc21`?
NFkB transloc inh: -27; Cav32 inh: 2.4*; HUVEC tox IL1B: -45; IL1B NFkB pot: 27

Results for CC1=C(C(=O)Nc2ccccc2)C(c2ccc(C)cc2)N=C(Nc2nc3ccccc3o2)N1 (stereo not drawn) ?
NFkB transloc inh: -9; Cav32 inh: 0.32; HUVEC tox IL1B: -62; IL1B NFkB pot: 9

How did COc1cccc2c1C(CO)N1C(C#N)C3CC(C(=O)O)C(C1C2)N3C (stereo not drawn) do in these assays?
Cav32 inh: 0.082

What do the screens show for `CCCNC(=O)c1c(CSc2ccc(Cl)cc2)noc1C(=O)NCc1ccccc1`?
Cav32 inh: -2.7

What do the screens show for `Cc1cc(Cl)ccc1NC(=O)CSc1nnc(Cc2cccs2)n1Cc1ccco1`?
NFkB transloc inh: -13; Cav32 inh: -7.6*; HUVEC tox IL1B: -4; IL1B NFkB pot: 13

How did COc1ccc(-c2noc(CCC(=O)N(C)c3cccc(C)c3)n2)cc1 do in these assays?
NFkB transloc inh: -2; Cav32 inh: -5.8*; HUVEC tox IL1B: -52; IL1B NFkB pot: 2

Results for N#CCSc1nnc(Cc2cccc3ccccc23)n1C1CCCCC1 ?
NFkB transloc inh: -11; Cav32 inh: -5.7*; HUVEC tox IL1B: -1; IL1B NFkB pot: 11

What do the screens show for `COc1cccc(OCC(=O)NN=C2c3ccccc3-c3ccccc32)c1`?
NFkB transloc inh: -16; Cav32 inh: -0.46; HUVEC tox IL1B: -13; IL1B NFkB pot: 16

What do the screens show for `COC(=O)[C@@H]1C[C@H]2CC[C@H](O)C[C@H]2N1Cc1ccc(Cl)cc1`?
Cav32 inh: -1.8

What do the screens show for `C#CCNC(=O)C1=C[C@@H](c2ccc3c(c2)OCO3)C[C@@H](OCCCCO)O1`?
Cav32 inh: 1.2

Results for COc1ccccc1CN1[C@@H](CC(C)=O)c2cc(C(F)(F)F)ccc2S1(=O)=O ?
Cav32 inh: -0.0045

What do the screens show for `O=C(NCCCCc1ccccc1)C12CN(Cc3ccccc3)CC1C(c1cccc([N+](=O)[O-])c1)=NO2` (stereo not drawn)?
NFkB transloc inh: -2; Cav32 inh: -2.3; HUVEC tox IL1B: -10; IL1B NFkB pot: 3

How did CCN1/C(=C2\OC(=S)N(C)C2=O)Sc2ccccc21 do in these assays?
NFkB transloc inh: -10; HUVEC tox IL1B: -6; IL1B NFkB pot: 10

What do the screens show for `Cc1nc(=O)c(-c2ccccc2)c(C)n1-c1ccc(O)c(C(=O)O)c1`?
Cav32 inh: 0.37

What do the screens show for `COc1ccc2nc(C)c3cc(C)oc3c2c1`?
NFkB transloc inh: -8; Cav32 inh: -0.36; HUVEC tox IL1B: 87*; IL1B NFkB pot: 8

How did Cc1nnc(SCCn2c(N3CCCC(C)C3)nc3c2c(=O)n(C)c(=O)n3C)s1 (stereo not drawn) do in these assays?
NFkB transloc inh: -14; Cav32 inh: -0.7; HUVEC tox IL1B: 0; IL1B NFkB pot: 14

How did CCOC(=O)c1c(NC(=O)CSc2nnc(-c3ccncc3)n2Cc2ccco2)sc(C)c1C do in these assays?
NFkB transloc inh: -3; Cav32 inh: -1.1; HUVEC tox IL1B: 7; IL1B NFkB pot: 15

Results for Clc1ccccc1CN(Cc1ccccc1)c1ncnc2nc[nH]c12 ?
NFkB transloc inh: -2; Cav32 inh: -3.7*; HUVEC tox IL1B: -17; IL1B NFkB pot: 2
